Most compounds without a hit are left out; they make up all but 3.4% or so of the library.
TEAD-YAP inh = TEAD-YAP interaction inhibition; HEK-TIYL cells, TEAD-Gal4/YAP UAS-luciferase luminescence; inhibition, % at 9.12 µM; hit rate 1.4% among 640,000; AID 1259422; in the data active = inhibition above about 32%;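 also: 0% = median of test compound wells and 100% = reference inhibitor wells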
MITF inh = inhibitors of human MITF | O75030 | AlphaScreen MITF homodimerization, bead proximity signal | inhibition, % at 2.6 µM | hit rate 0.91% among 650,000 | AID 1259374; in the data active = inhibition above about 50%;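 also: 0% = vehicle wells with protein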
GPR151 activ = activates the human receptor GPR151; Q8TDV0; PathHunter beta-arrestin GPR151 cells, luminescence; activation, % at 11.2 µM; hit rate 1% among 650,000; AID 1508602; in the data active = activation above about 4.9%;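 also: 0% = median of compound wells and 100% = cells with positive control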
FBW7 activator = activators of human E3 ligase FBW7 | normalized activity (activation), % at 26.1 µM | AlphaScreen FBW7–phospho-cyclin E peptide binding, activator screen | hit rate 0.13% among 650,000; in the data active = normalized activity above about 1.9%;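 also: purified mutant Fbw7 with reduced substrate affinity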
GPR151 confirm = confirmation of human GPR151 activators; 6,700 tested, under 10 active; GPR151 PathHunter beta-arrestin cells, luminescence, 90 min; % of EA-reagent control over plate median; activation, % at 11.2 µM; shares compounds with GPR151 activ;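 active = mean percent activation across replicates above the confirmation screen cutoff of 4.91%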
GPR119 ag = counter-screen for GPR151 activators: effect on human GPR119. hit rate 0.3% among 6,700. activation, % at 11.2 µM. GPR119 PathHunter beta-arrestin cells, luminescence, 90 min; 0 = compound-well median, 100 = enzyme-acceptor control. shares compounds with GPR151 activ;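 active = mean percent activation in the counterscreen above 29.09%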;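 also: counterscreen on off-target GPR119 to flag nonselective hits from the GPR151 activator screen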
Starred values were filed as active, the others as inactive; . = not tested or not shown.

SMILES	TEAD-YAP inh	MITF inh	GPR151 activ	FBW7 activator	GPR151 confirm	GPR119 ag
COc1ccc(/C=N/NC(=O)COc2cccc(C)c2)cc1O	2	1	14*	0	1	-2
Cc1nc2c3ccccc3nc(N3CCc4ccccc4C3)n2n1	4	7	0	0	.	.
CC(=O)Nc1cccc(NC(=O)c2ccc(Br)cc2)c1	-20	-11	-2	0	.	.
O=C(Cn1nnc(-c2ccccc2)n1)N/N=C/c1ccccc1C(F)(F)F	0	12	1	0	.	.
CCN1CCc2c(sc(NC(=O)CCS(=O)(=O)c3ccccc3)c2C(N)=O)C1	3	15	-1	0	.	.
O=C(NC1CC1)c1cnc(Nc2ccc(C(F)(F)F)cc2)s1	1	5	4.9*	0	1	-1
COc1cc2c(cc1NC(=O)C/C(C)=N/NC=O)oc1ccccc12	-6	15	13*	0	0	0
O=C(CCSc1ccccc1)Nc1cccc(-c2ccn[nH]2)c1	-3	7	4	0	.	.
COc1ccc(-c2nnc3ccc(SCc4ccccc4)nn23)cc1OC	-8	-3	5.6*	0	0	3
Fc1ccccc1CSc1nnc(-c2cnccn2)n1Cc1ccco1	-34	3	9.9*	0	0	20
CCC(C)NC(=O)CCNS(=O)(=O)c1ccc2nc(-c3ccccc3)[nH]c2c1 (centres undefined)	-1	6	7.0*	0	1	-1
O=C(Cn1cc2c(n1)CCCC2)N1CCc2ccccc2C1	8	11	0	0	.	.
COc1ccc(OC)c(NC(=O)CCNS(=O)(=O)c2ccc3c(c2)oc(=O)n3C)c1	-2	2	5.1*	0	1	4
Cc1ccc(NC(=O)N2CCCCC2C)cc1 (centres undefined)	-17	13	0	0	.	.
Cc1c(C(=O)N2CCN(c3ccccc3F)CC2)sc2ncnc(N3CCCCC3)c12	5	4	0	0	.	.
CC(C)CC(=O)N1CCC(n2nnc3ccccc3c2=O)CC1	0	27	6.0*	1	1	5
O=C(c1nc2ccc(Cl)cn2c1CNCC1COCCO1)N1CCc2ccccc2C1 (centres undefined)	-1	8	9.8*	0	0	-21
COCCNS(=O)(=O)c1ccc(OC)cc1	3	0	1	0	.	.
O=C(COC(=O)c1cc([N+](=O)[O-])ccc1NCCO)Nc1ccc(F)cc1F	-17	-1	5.6*	0	0	-5
CC(C)c1ccc(NC(=O)c2nc3ncccn3n2)cc1	-23	2	0	1	.	.
CN1CCN(c2cc(-c3ccc(F)cc3)nc(-c3ccncc3)n2)CC1	-3	18	-1	0	.	.
COc1ccc(-c2n[nH]c(=S)n2-c2cc(OC)ccc2OC)cc1	7	2	1	0	.	.
Fc1cccc(Nc2nc(-c3ccccc3F)nc3ccccc23)c1	26	12	2	0	.	.
CCOCCCNC(=O)c1cnn2c(C)c(Cc3ccccc3Br)c(C)nc12	-4	19	6.0*	0	0	-13
CCOC(=O)C1CCN(C(=O)Cc2c(C(=O)O)[nH]c3ccc(Cl)cc23)CC1	-7	6	5.3*	0	0	-1
SMILES	TEAD-YAP inh	MITF inh	GPR151 activ	FBW7 activator	GPR151 confirm	GPR119 ag
O=C(N/N=C\c1cccc(Cl)c1)c1n[nH]c2c1CCCC2	25	16	1	0	.	.
CC1SC(C)C(=O)N(CC(=O)NCCc2ccccc2)C1=O (centres undefined)	1	12	0	0	.	.
COc1ccc(C(=O)Nc2ccc(NC(=O)c3ccccn3)cn2)cc1	0	-6	1	0	.	.
COc1ccc(CC(=O)Nc2nc3c(s2)C(=O)CC(C)(C)C3)cc1	1	-5	0	0	.	.
Cc1cc(S(=O)(=O)N(Cc2ccco2)CC2CCCO2)ccc1-n1cnnn1 (centres undefined)	-1	8	0	0	.	.
O=C(NCC(c1ccco1)N1CCOCC1)c1ccc(F)cc1 (centres undefined)	-5	-10	5.4*	0	0	7
Cc1ccc2c(Cn3cc(C(F)(F)F)cc(Cl)c3=O)cc(=O)oc2c1	-3	-8	7.6*	0	-1	-7
COc1ccc(C2C(C(=O)N3CCN(c4ccccc4)CC3)c3cc(OC)c(OC)cc3C(=O)N2C)cc1OC (centres undefined)	10	18	1	1	.	.
CCOCC(=O)Nc1cc([N+](=O)[O-])ccc1C	1	-8	6.2*	0	0	-5
COCCN1C(=S)NC2CC1(C)Oc1ccccc12 (centres undefined)	-7	-10	6.1*	0	0	-10
CCC(=O)Nc1cccc(NC(=S)NC(=O)c2ccccc2OC)c1	-50	12	8.8*	0	0	-9
CCCCc1ccc(NS(=O)(=O)c2ccc(OCC(=O)OC)cc2)cc1	-8	-9	5.2*	0	0	3
O=S(=O)(NCc1ccco1)c1cccc2c(S(=O)(=O)NCc3ccco3)cccc12	-1	11	0	0	.	.
O=C(COc1ccc(C(=O)c2ccc(F)cc2)cc1)NCCN1C(=O)CSC1=O	16	13	-1	0	.	.
O=C(COc1cccc(Cl)c1Cl)c1ccc[nH]1	-9	0	9.9*	0	0	-12
O=S(=O)(Cc1ccccc1)N1CCC(Cc2ccccc2)CC1	3	-4	1	0	.	.
COc1ccccc1NS(=O)(=O)c1ccc(Cl)c(C(=O)Nc2ccc(Cl)cc2)c1	9	6	9.6*	0	0	-8
O=C(CCCn1nc(-c2ccccc2)c2ccccc21)NCc1ccccn1	3	7	7.6*	0	0	-7
N#Cc1sc2ncc3c(c2c1N)CCCC3	-6	4	9.7*	0	0	13
CC1=C(C(=O)OCc2ccccc2)C(c2cccc(Cl)c2)NC(=O)N1 (centres undefined)	-22	-10	5.0*	0	1	-3
O=C1C2C3CCC(C3)C2C(=O)N1c1ccc(OS(=O)(=O)c2ccccc2)cc1 (centres undefined)	-37	-12	7.6*	0	0	-7
CC(C)NC(=O)CSc1nc(Cc2ccccc2)nc2ccccc12	-12	-18	-1	0	.	.
Cc1ccc(C(C)C)c(OC2=NS(=O)(=O)c3cc([N+](=O)[O-])ccc32)c1	6	16	13*	0	-1	-6
Cn1c(=O)[nH]c(=O)c2c1nc(NCc1ccccc1)n2Cc1ccc(Cl)cc1	0	0	6.7*	0	1	-3
CC[C@@H]1NC(=O)[C@@H]2C[C@H](NC(=O)Nc3c(Cl)cccc3Cl)CN2C1=O	-6	-5	0	0	.	.
CCN(C(=O)Cc1nc(-c2ccc(OC)cc2)no1)c1ccccc1C	7	6	8.9*	0	1	-6
O=C(Nc1cccc(NC(=O)c2ccccc2F)c1)c1ccccc1F	-8	13	1	0	.	.
